High-throughput results as filed in PubChem BioAssay.
NPC1 promoter act = NPC1 promoter activation | Huh7 NPC1 promoter luciferase reporter, 24 h | AID 485313 | 2.4% of 320,000 active | Potency, µM (top dose mostly 9.22 µM), for the others: top-dose activation, actives largely listed as activators; also: % of control where 0% means no effect; nearly all actives have a fitted effect of over 60% in size
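Luminescence from an NPC1 promoter-driven luciferase reporter in stably transfected Huh7 cells was measured after 24 h compound treatment at 37 °C, followed by 10 min ambient incubation with luciferase detection reagent.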
FLuc modulator = inhibits or activates purified firefly luciferase, miR-21 counter-screen; P08659; purified FLuc, Km substrates, luminescence inhibition; Potency, µM (top dose mostly 57.5 µM), for the others: top-dose activity change, negative = inhibition, usual class: inhibitors; 6.9% of 360,000 active;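 also: plate controls were vehicle for no effect and reference inhibitor for full effect; nearly all actives have a fitted effect of over 55% in size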
Target sequence (P08659 whole entry, looked up): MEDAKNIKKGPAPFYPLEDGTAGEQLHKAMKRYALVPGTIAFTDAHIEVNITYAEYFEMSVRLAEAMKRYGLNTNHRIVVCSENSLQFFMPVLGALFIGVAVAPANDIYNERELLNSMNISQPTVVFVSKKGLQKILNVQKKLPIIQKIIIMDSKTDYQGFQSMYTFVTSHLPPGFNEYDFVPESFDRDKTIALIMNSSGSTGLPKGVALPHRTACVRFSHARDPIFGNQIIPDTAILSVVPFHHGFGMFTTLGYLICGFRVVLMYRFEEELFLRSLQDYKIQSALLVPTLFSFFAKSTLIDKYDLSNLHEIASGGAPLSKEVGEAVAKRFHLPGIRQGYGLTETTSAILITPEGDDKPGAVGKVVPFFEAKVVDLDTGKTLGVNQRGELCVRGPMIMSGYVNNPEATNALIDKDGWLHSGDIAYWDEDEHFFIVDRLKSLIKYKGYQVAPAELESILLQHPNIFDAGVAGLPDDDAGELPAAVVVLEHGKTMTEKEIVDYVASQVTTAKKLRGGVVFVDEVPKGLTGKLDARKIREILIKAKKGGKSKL
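Purified P. pyralis luciferase (10nM final) with 10uM D-luciferin and 10uM ATP (Km levels) in 50mM Tris acetate pH 7.5, 10mM Mg acetate, 0.01% Tween-20, 0.05% BSA; qHTS 6-point titration, ~60 µM downward; luminescence read.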
Rab9 promoter act = Rab9 promoter activation; Huh7 Rab9 promoter-luciferase reporter, luminescence, 24 h; Potency, µM (top dose mostly 9.22 µM), for inactives: top-dose activation, negative = inhibition, usual class: activators; 2.8% of 320,000 active; also: % of control where 0% means no effect; nearly all actives have a fitted effect of over 60% in size
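Quantitative HTS format; Huh7 Rab9-luciferase reporter cells (1500/well) receive compound 2 h post-plating, incubate 24 h at 37 °C, then get luciferase reagent for 10 min before luminescence reading.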
SMN2 splice up = enhancers of SMN2 splice variant expression | 2.8% of 210,000 active | AID 1458 | Potency, µM (titrated, usually from 46.1 µM), for inactives: top-dose activity change, positive = activation, usual class: activators | HEK293 SMN2-luciferase splicing reporter, luminescence, 30-36 h; also: % of control where 0% means no effect; nearly all actives have a fitted effect of over 55% in size
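HEK293 cells carry an SMN2 […]–luciferase reporter in which exon 7 inclusion puts luciferase in frame. Cells were plated 10-12 h before compound addition, then incubated 30-36 h at 37C. ONE-Glo luminescence was read; sodium butyrate at 4.5 mM final served as control.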
ELG1 genotox = induces genotoxicity in HEK293T cells with luciferase-tagged ELG1 | 1.3% of 330,000 active | HEK293T ELG1-luciferase reporter, luminescence, 16 h | Potency, µM (highest dose often 46 µM), for inactives: at the highest dose activity change, positive = activation, actives largely listed as activators; also: % of control where 0% means no effect; nearly all actives have a fitted effect of over 60% in size
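Luminescence read-out: rising ELG1-luciferase signal, reflecting elevated ELG1 protein under genetic stress, flags genotoxic compounds. Cells were treated for 16 hr at 37 °C before ONE-Glo detection.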
KinaseGlo FLuc = counter-screen: inhibitors of Kinase-Glo firefly luciferase | Kinase-Glo luciferase, ATP luminescence, 8 min | Potency, µM (series often up to 38.3 µM), for inactives: top-dose activity change, negative = inhibition, usual class: inhibitors | 0.28% of 200,000 active; also: % is scaled to controls: 0 for no effect and ±100 for the full control effect; nearly all actives have a fitted effect of over 60% in size
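Luminescence was the read-out, taken after 8-minute incubation at ambient temperature. Luciferase turned over luciferin with 10 uM ATP in imidazole pH 7.2 buffer containing KCl, MgCl2, Tween 20 and BSA.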
* marks the source's active call; other numbers are inactive results; u = inconclusive; x = no result shown; ! = not active in a repeat; [ ] = remark or other dose. In the library only some 7.5% were active in any assay of this set; here they are far more common. Calls follow the shape of the dose curve; as a rule, active = well fitted curve in the direction sought with a large enough effect; inconclusive = small, poorly fitted or top-dose-only effect, or another doubt; inactive = no such curve, though single readings can be large; an effect the other way counts as inactive or inconclusive. Potency is read from the fitted curve at half-maximal effect.

SMILES	NPC1 promoter act	FLuc modulator	Rab9 promoter act	SMN2 splice up	ELG1 genotox	KinaseGlo FLuc
COc1ccc(NC(=O)c2ocnc2C)cc1OC	1.4%	-14.9%	5.4%	13.8%	-0.4%	-15.9%
Clc1ccc(CNc2cc(-c3ccccc3)nc3nncn23)cc1	x	-6.9%	x	-5.4%	x	x
COCc1cc(CNC(=O)C2CCC(=O)N(Cc3cccc(OC)c3)C2)[nH]n1 (stereo unspecified)	-0.3%	-0.2%	-2.0%	x	0.8%	x
Cc1ccccc1C(=O)N/N=C/c1ccsc1C	u	10.7µM*	5.62µM*	15.8µM*	u	-7.8%
CCc1cc(C(=O)NCC(c2ccco2)N2CCCCC2)sc1C (stereo unspecified)	-1.4%	6.1%	-2.7%	x	-1.4%	x
CC1CN(C(=O)c2ccc(-c3cccc(C(F)(F)F)c3)o2)CC(C)O1 (stereo unspecified)	-0.4%	-0.4%	0.3%	x	-1.1%	x
Cc1ccc(CSCC(=O)Nc2ccccc2C(=O)O)cc1	3.55µM*	12µM*	2.82µM*	x	7.7%	x
O=C(CCSc1ccc(Cl)cc1)N1CCCCCC1	u	19µM*	3.55µM*	7.4%	14.3%	-2.0%
Brc1ccc2c(c1)c1cc(Br)ccc1n2CC1CO1 (stereo unspecified)	x	x	x	12.0%	x	-2.3%
CC1=NN(c2cccc(C(=O)O)c2)C(=O)/C1=C\C=C/c1ccccc1	-5.0%	2.39µM*	-2.7%	9.7%	-8.6%	-2.3%
Cc1cc2nc(SC(C)C(=O)O)[nH]c2cc1C (stereo unspecified)	-1.1%	21.3µM*	0.3%	-3.4%	-0.5%	1.8%
COc1ccc(/C=N/NC2=NCCCCC2)c(OC)c1	8.3%	16.9µM*	9.2%	u	3.1%	5.0%
N#C/C(=C(/O)c1ccc2c(c1)OCO2)c1nc2cc(C(F)(F)F)ccc2s1	-5.2%	16.9µM*	-3.0%	x	-8.1%	x
COc1ccc2nc(SCC(=O)NC(C)c3ccccc3)[nH]c2c1 (stereo unspecified)	4.0%[1.84 µM]	-18.6%	0.0%	x	-3.4%	x
COc1ccc(NC(=S)Nc2ccccn2)c(OC)c1	u	u	u	11.2µM*	u	6.4%
NS(=O)(=O)c1cccc(NC(=O)c2cccc(-c3ccc(O)cc3)c2)c1	1.2%	16.9µM*	-1.4%	x	1.3%	x
Cc1cc(C(=O)COC(=O)c2ccc[nH]c2=O)c(C)n1CCc1ccc(F)cc1	-1.6%	0.3%	-0.8%	1.7%	-3.0%	-0.7%
CN(C)c1ccc(/C=C(\C#N)C(=O)c2ccccc2)cc1	-3.5%	0.426µM*	0.1%	x	7.5%	x
CCN(CC)c1ccc(-c2nc3cnccn3c2NC2CCCC2)cc1	14.6%	10.7µM*	-3.2%	-18.3%	-1.3%	-0.1%
C/C(=N\Nc1ccccc1[N+](=O)[O-])c1ccc(N2CCOCC2)cc1	2.82µM*	3.38µM*	3.16µM*	u	u	-12.1%
Cc1nc(N2CCOCC2)c2nc(-c3ccccc3)n(C(C)CN(C)C)c2n1 (stereo unspecified)	x	x	x	3.2%	x	2.5%
C/C(=N\NC(=O)C1COc2ccccc2O1)c1ccccn1 (stereo unspecified)	-12.3%	-11.4%	-25.0%	-75.8%	11.6µM*	-2.4%
Cc1csc(NC(=O)c2ccc(S(C)(=O)=O)cc2)n1	u	u	u	-16.3%	-20.1%	-4.1%
COc1cc(C(=O)N/N=C/c2ccc(OC(=O)c3cccc(C)c3)c(OC)c2)ccc1O	-5.8%	-0.7%	7.3%	x	13.1%	x
CC(CNC(=O)c1cc(COc2ccc3ncccc3c2)on1)c1ccccc1 (stereo unspecified)	-12.3%	-16.7%	-16.5%	x	-19.3%	x
SMILES	NPC1 promoter act	FLuc modulator	Rab9 promoter act	SMN2 splice up	ELG1 genotox	KinaseGlo FLuc
C=CCn1c(-c2cccc3ccccc23)n[nH]c1=S	-0.5%	2.6%	-22.3%	-25.2%	-1.0%	0.9%
Cc1cc(C2=NNC(=NC3CCCCC3)SC2)c(C)n1-c1c(C)n(C)n(-c2ccccc2)c1=O	-1.5%	-3.5%	-0.8%	u	0.0%	-7.6%
COc1ccccc1OCCSc1nc2ccccc2n1CCC(=O)O	1.5%	26.9µM*	-2.1%	x	6.1%	x
COc1ccccc1/C=N/OC(=O)c1ccc(C)cc1	-6.6%	1.9µM*	-1.1%	x	3.8%	-0.9%
O=c1oc(-c2cccs2)nc2sc3c(c12)CCCCC3	u	1.2µM*	u	15.8µM*	0.9%	-6.9%
CCn1nc(C)c(Br)c1-c1nc(-c2ccc(C)cc2)no1	-5.1%	15.1µM*	-2.7%	x	0.3%	x
CCOc1ccc(C2NC(=O)CCC2[N+](=O)[O-])cc1 (stereo unspecified)	0.7%	-3.6%	8.5%	x	0.9%	x
COc1ccccc1C(=O)CSc1ccccn1	28.3%	16.9µM*	u	27.9%	u	-2.2%
COc1ccc(C(=O)Nc2cccc3ccccc23)cc1	u	19µM*	u	x	12.7%	x
Cc1sc2nc(-c3ccc(Br)cc3)oc(=O)c2c1C	u	2.69µM*	6.9%	x	-3.2%	x
CCNC(=S)N1CCN(c2nc(-c3cccc(OC)c3)cs2)CC1	2.6%	19µM*	3.3%	x	-8.1%	x
N/C(=N\OC(=O)COc1ccccc1)c1ccccn1	19.0%	u	23.4%	-9.2%[1.84 µM]	u	-5.2%
CC(C)(C)NC(=O)Nc1ccc(Br)cc1	u	15.1µM*	2.51µM*	x	u	x
Cc1ccc(/C=C/C(=O)c2ccc([N+](=O)[O-])o2)cc1	-32.3%	u	-37.8%	x	-8.6%	x
N/C(=N\OC(=O)COc1ccc(Br)cc1Cl)c1ccncc1	3.55µM*	6.75µM*	3.55µM*	11.2µM*	u	1.9%
COc1ccc(/C=C/C(=O)NC2CCCCCCC2)cc1S(=O)(=O)N1CCOCC1	18.0%	-19.8%	u	26.1%	1.1%	-0.6%
COc1ccc(C2=NN(C(=O)CCC(=O)O)C(c3ccccc3F)C2)cc1 (stereo unspecified)	0.7%	-1.6%	0.4%	x	6.0%	x
CC(=O)c1sc(-c2ccc(Cl)cc2)cc1N	4.4%	u	13.2%	x	u	x
Cc1ccc(NC(=O)Cn2c(=O)n(-c3ccccc3)c(=O)c3ccc(C(=O)NCc4ccc5c(c4)OCO5)cc32)cc1	x	0.2%	x	-3.7%	x	x
CCOC(=O)N1CCC(Nc2cc(C)nc3c(-c4ccccc4OC)c(C)nn23)CC1	-5.7%	-1.1%	-2.9%	-30.2%	11.9%	0.0%
CCC(CC)C(=O)Nc1nnc(S(=O)(=O)N2c3ccccc3CC2C)s1 (stereo unspecified)	-2.3%	16.9µM*!	0.1%	x	-4.5%	x
O=c1c2oc3nc4c(cc3c2ncn1CCCc1ccccc1)CCCC4	24.4%	23.9µM*	u	x	14.1%	x
c1cc2c3c(cccc3c1)NC(c1ccc3c(c1)OCO3)N2	u	26.9µM*	-0.2%	x	1.9%	x
